Reference: PubChem BioAssay AID1159580 (chemical genetic matrix, 2015)
“And” between values parts separate entries of the source, which are not always exact repeats. Identical values can stand only once. Screen size: about 5,500 compounds; about 2,000 (36%) were called active. Another 18% or so got no clear call; they are omitted. No stated cut-off is given here; in the data, active means normalized growth mostly below about 0.91 (no sharp cut-off); inconclusive means no clear call, values can overlap the other calls; inactive means mostly above about 0.92. This is one part of the list.

Experiment: chemical genetic growth profiling, strain panel (AID 1159580);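 further: tested at 20 µM; growth read once vehicle control cultures reached saturation at 30 °C; 1 = growth at the plate median or of vehicle wells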
Settings: S. cerevisiae deletion strains, growth OD

Measured: normalized growth

C1N2CN3CN1CN(C2)C3
inactive: locus YAL013W, strain DEP1, stronger effect = lower value 0.975 | locus YAL021C, strain ccr4, stronger effect = lower value 0.986 | locus YAL026C, strain drs2, stronger effect = lower value 1 | locus YAL030W, strain snc1, stronger effect = lower value 0.993 | locus YBL061C, strain skt5, stronger effect = lower value 0.991 | locus YBR009C, strain hhf1, stronger effect = lower value 1.03 | locus YBR021W, strain FUR4, stronger effect = lower value 1.06 | locus YBR023C, strain chs3, stronger effect = lower value 0.984 | locus YBR171W, strain sec66, stronger effect = lower value 0.991 | locus YBR229C, strain ROT2, stronger effect = lower value 0.949 | locus YBR231C, strain swc5, stronger effect = lower value 1 | locus YBR279W, strain paf1, stronger effect = lower value 0.985 | locus YCL011C, strain gbp2, stronger effect = lower value 0.986 | locus YCL016C, strain dcc1, stronger effect = lower value 0.961 | locus YCL029C, strain bik1, stronger effect = lower value 0.977 | locus YCL061C, strain MRC1, stronger effect = lower value 0.987 | locus YCL069W, strain vba3, stronger effect = lower value 1 | locus YCR088W, strain abp1, stronger effect = lower value 0.982 | locus YDL005C, strain med2, stronger effect = lower value 0.999 | locus YDL035C, strain GPR1, stronger effect = lower value 0.989 | locus YDL040C, strain nat1, stronger effect = lower value 0.996 | locus YDL074C, strain BRE1, stronger effect = lower value 0.972 | locus YDL101C, strain DUN1, stronger effect = lower value 0.955 | locus YDL134C, strain PPH21, stronger effect = lower value 0.983 | locus YDL185W, strain tfp1, stronger effect = lower value 0.951 | locus YDL192W, strain arf1, stronger effect = lower value 0.972 | locus YDR001C, strain nth1, stronger effect = lower value 0.994 | locus YDR069C, strain doa4, stronger effect = lower value 1.03 | locus YDR101C, strain arx1, stronger effect = lower value 0.977 | locus YDR137W, strain rgp1, stronger effect = lower value 0.985 | locus YDR150W, strain NUM1, stronger effect = lower value 0.972 | locus YDR159W, strain sac3, stronger effect = lower value 1.04 | locus YDR162C, strain NBP2, stronger effect = lower value 0.954 | locus YDR195W, strain ref2 1.01 | locus YDR297W, strain sur2, stronger effect = lower value 0.986 | locus YDR318W, strain mcm21, stronger effect = lower value 0.98 | locus YDR334W, strain swr1, stronger effect = lower value 0.974 | locus YDR335W, strain msn5, stronger effect = lower value 0.997 | locus YDR388W, stronger effect = lower value 0.976 | locus YDR392W, strain spt3, stronger effect = lower value 0.923 | locus YDR502C, strain sam2, stronger effect = lower value 0.966 | locus YEL003W, strain gim4, stronger effect = lower value 1 | locus YEL037C, strain rad23, stronger effect = lower value 0.982 | locus YEL061C, strain CIN8 (second series), stronger effect = lower value 0.978 | locus YEL061C, strain CIN8, stronger effect = lower value 0.983 | locus YER015W, strain faa2, stronger effect = lower value 0.988 | locus YER016W, strain bim1, stronger effect = lower value 0.999 | locus YER110C, stronger effect = lower value 0.975 | locus YER111C, strain swi4, stronger effect = lower value 0.978 | locus YER155C, strain BEM2 (second series), stronger effect = lower value 0.991 | locus YER155C, strain BEM2, stronger effect = lower value 0.982 | locus YER167W, strain BCK2, stronger effect = lower value 0.984 | locus YFR010W, strain ubp6, stronger effect = lower value 0.988 | locus YGL078C, strain dbp3, stronger effect = lower value 0.942 | locus YGL086W, strain mad1, stronger effect = lower value 0.991 | locus YGL167C, strain pmr1, stronger effect = lower value 0.992 | locus YGL173C, strain kem1, stronger effect = lower value 0.994 | locus YGL227W, strain vid30, stronger effect = lower value 1 | locus YGL240W, strain doc1, stronger effect = lower value 0.999 | locus YGL248W, strain PDE1, stronger effect = lower value 0.973 | locus YGL253W, strain hxk2, stronger effect = lower value 0.998 | locus YGR078C, strain PAC10, stronger effect = lower value 0.973 | locus YGR135W, strain pre9, stronger effect = lower value 0.934 | locus YGR229C, strain SMI1, stronger effect = lower value 0.966 | locus YGR252W, strain gcn5, stronger effect = lower value 1.12 | locus YHR013C, strain ard1, stronger effect = lower value 0.95 | locus YHR027C, strain rpn1, stronger effect = lower value 0.99 | locus YHR030C, strain SLT2, stronger effect = lower value 0.99 and 0.968 | locus YHR079C, strain IRE1 (second series), stronger effect = lower value 0.974 | locus YHR079C, strain IRE1, stronger effect = lower value 0.929 | locus YHR094C, strain hxt1, stronger effect = lower value 0.976 | locus YHR129C, strain ARP1, stronger effect = lower value 0.978 | locus YHR142W, strain chs7, stronger effect = lower value 0.973 | locus YHR200W, strain rpn10, stronger effect = lower value 0.975 | locus YIL066C, strain RNR3, stronger effect = lower value 0.984 | locus YIL073C, strain SPO22, stronger effect = lower value 0.895 | locus YIL125W, strain kgd1, stronger effect = lower value 0.979 | locus YIR030C, strain dcg1, stronger effect = lower value 0.976 | locus YJL092W, strain hpr5, stronger effect = lower value 0.982 | locus YJL095W, strain BCK1 (second series), stronger effect = lower value 0.986 | locus YJL095W, strain BCK1, stronger effect = lower value 0.988 and 0.948 | locus YJL115W, strain asf1, stronger effect = lower value 0.985 | locus YJL129C, strain trk1, stronger effect = lower value 0.979 | locus YJL134W, strain LCB3, stronger effect = lower value 0.98 | locus YJL154C, strain vps35, stronger effect = lower value 0.991 | locus YJL164C, strain tpk1, stronger effect = lower value 0.99 | locus YJL166W, strain qcr8, stronger effect = lower value 0.964 | locus YJL168C, strain set2, stronger effect = lower value 0.985 | locus YJL187C, strain SWE1 (second series), stronger effect = lower value 0.975 | locus YJL187C, strain SWE1, stronger effect = lower value 0.988 | locus YJR043C, strain POL32, stronger effect = lower value 0.997 | locus YJR066W, strain TOR1, stronger effect = lower value 0.987
